The list is not random: actives were taken first. Their share in the collection is about 7.9%.
HCV inhibitor = qHTS Assay for Inhibitors of Hepatitis C Virus (HCV); Potency, µM (doses to about 41.8 µM), actives largely listed as inhibitors; Huh7.5.1 HCVcc-Cre infection, luciferase reporter, 44 h; hit rate 3.4% among 340,000; AID 651820, 2012; active = well fitted inhibition curve with a large enough effect; inconclusive = small, poorly fitted or top-dose-only effect, or another doubt; inactive = no such curve, though single readings can be large or run the other way
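Antiviral activity was scored by luciferase reporter output from cells infected with HCVcc-Cre (~0.5 moi) in presence of compound, 44 h infection period, cells seeded 1,000/well 4 h prior.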
HCMV antiviral = qHTS Assay for inhibitors of the human cytomegalovirus (HCMV); AID 1259415, 2018; activity change, negative = inhibition, % at 57.5 µM; hit rate 4.5% among 410,000; HFF cells, HCMV-luciferase reporter, 72 h; stronger effect = lower value; in the data active = activity change below about -60%; inconclusive = no clear call, values can overlap the other calls; inactive = above about -39%
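After 16 h attachment at 37C, HFF cells received test compound and HCMV-luciferase (1 PFU/cell); reporter luminescence read 72 h later, data normalized against buffer-only and known inhibitor Salinomycin.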
LASV entry inh = qHTS for Inhibitors of binding or entry into cells for Lassa Virus | Lassa virus pseudotype entry inhibition, cell reporter | AID 540256, 2011 | hit rate 1.2% among 300,000 | Potency, µM (titrated, usually from 37.9 µM), usual class: inhibitors; calls by dose curve; tested in HEK293 cells; also: nearly all actives have a fitted effect of over 50% in size
MARV entry inh = qHTS for inhibitors of binding or entry into cells for Marburg Virus. Potency, µM (series often up to 37.8 µM), hits mostly inhibitors. Marburg virus pseudotyped entry inhibition, cell reporter. AID 540276, 2011. hit rate 1.8% among 300,000; calls by dose curve; tested in HEK293 cells
FMDV inh = High Throughput Screening for Foot and Mouth Disease Virus Antivirals | hit rate 1.2% among 410,000 | FMDV antiviral cell-based qHTS | Potency, µM (doses to about 57.9 µM), usual class: inhibitors | AID 1159524, 2015; calls by dose curve; tested in HEK293T cells; also: read-out not given here; nearly all actives have a fitted effect of over 45% in size
Hits are given with their value; i = inactive; ? = inconclusive; nt = not tested or not shown; + = active, no number.

SMILES	HCV inhibitor	HCMV antiviral	LASV entry inh	MARV entry inh	FMDV inh
CC(=O)N[C@@H]1C=C[C@@H](CC(=O)NCc2ccc(Cl)cc2)O[C@@H]1CO	nt	i	nt	nt	i
CC(=O)Oc1ccccc1/C=C1\CCOC1=O	i	-62	i	i	nt
COc1ccc(CNC(=O)CN(c2ccccc2OC)S(=O)(=O)c2ccc(C)cc2)cc1	nt	i	?	nt	?
COc1ccc(C(=O)Nc2cc3c4c(c2)CC(=O)N4CCC3)c(OC)c1	3.98µM	nt	?	i	i
Cc1cccc(NC(=S)N/N=C/c2ccc([N+](=O)[O-])s2)c1	8.91µM	-92.5	15.8µM	?	i
O=C(Nc1ccccc1)C1=C(c2ccccc2)S(=O)(=O)CCS1(=O)=O	?	-93	?	2.8µM	14µM
COc1ccc(C(=O)Nc2nnc(Cc3ccc(OC)c(OC)c3)s2)c(OC)c1	11.2µM	i	?	?	i
Cc1ccnc(NC(=O)CCCc2ccccc2)c1	i	i	i	?	i
CC(=O)N(Cc1cc2c(C)cc(C)cc2[nH]c1=O)C1CCCCC1	i	i	i	?	i
COC(=O)c1c(C)oc2ccc(N(C(=O)c3ccncc3)S(=O)(=O)c3ccc(C)cc3)cc12	?	nt	i	3.2µM	i
Cc1ccc(-n2nc3c(=O)n(CC(=O)NCc4ccccc4)nc(C)c3c2C)cc1	?	i	nt	nt	i
COc1ccc(OC)c(CCNC(=O)CCc2cn(Cc3cc(C)ccc3C)c3ccccc23)c1	nt	i	i	nt	i
COc1cccc(NC(=O)Cn2c(=O)n(-c3ccc(Cl)cc3)c(=O)c3oc4ccccc4c32)c1	nt	i	i	nt	i
O=[N+]([O-])c1ccc(S(=O)(=O)c2cccc(C(F)(F)F)c2)nc1	?	nt	?	11.2µM	17.8µM
COc1cc(NC(=O)C23CC4CC(C2)CC(n2cnc([N+](=O)[O-])n2)(C4)C3)cc(OC)c1	i	i	i	2.51µM	i
CCOc1ccccc1NC(=O)CN(CCc1ccccc1)S(=O)(=O)c1ccc(C)cc1	nt	i	i	nt	i
CC(=O)c1c(C)[nH]c(C(=O)COc2cc(C)ccc2C(C)C)c1C	5.6µM	?	?	?	i
Cc1cc(NC(=O)CCl)nn1C	?	?	?	7.9µM	35µM
COCCn1ccc2c(OCC(=O)NCc3ccc(F)cc3)cccc2c1=O	nt	i	?	nt	i
COc1ccc(N2CCN(Cc3csc(C)c3-c3ccc(C)cc3)CC2)cc1	?	-68.1	?	?	?
CCc1ccc(-c2cc(C(=O)N/N=C/c3ccco3)[nH]n2)cc1	i	?	nt	i	i
Cc1ccc(S(=O)(=O)N2CCCc3cc(NS(=O)(=O)c4ccccc4)ccc32)cc1	nt	i	10µM	nt	i
COc1cc2c(cc1OC)CN(Cc1ccc(F)cc1)CC2	i	i	i	i	i
O=C(CCS(=O)(=O)c1cc(Br)cc2c1N(C(=O)C1CC1)CC2)Nc1ccc(F)cc1	nt	i	i	?	i
O=C(O)c1[nH]c2ccc([N+](=O)[O-])cc2c1-c1ccccc1	i	i	nt	nt	i
SMILES	HCV inhibitor	HCMV antiviral	LASV entry inh	MARV entry inh	FMDV inh
CCOC(=O)C1CCCN(C(=O)C2CCCN(S(=O)(=O)c3ccc4c(c3)oc(=O)n4C)C2)C1 (stereo not drawn)	i	i	nt	i	i
Oc1ccc(Nc2nccc3[nH]c(-c4ccccc4)cc23)cc1	nt	i	nt	nt	nt
COc1ccc(-c2cc3nccc(-c4cc(Cl)c(C)cc4O)n3n2)cc1	nt	i	i	i	i
C=CCOc1c(Cl)cc(C2NC(=O)NC(C)=C2C(=O)OC)cc1Cl (stereo not drawn)	11.2µM	i	i	i	nt
NC(=O)CCCn1c(C(=O)c2cc(Cl)c(N)c(Cl)c2)c2ccc([N+](=O)[O-])cc2[n+]1[O-]	11µM	i	nt	nt	?
O=C(Nc1cccc(Cl)c1)Nc1nnc(-c2ccncc2)s1	?	-98	?	?	?
CN(C)CCCNC(=O)C[C@H]1C[C@H](C(=O)N2CCOCC2)[C@@]2(CCC3CCCC3)c3[nH]c4cc(-c5ccco5)ccc4c3CCN2C1=O	7.9µM	?	nt	nt	i
COc1cc(/C=C/[N+](=O)[O-])ccc1OCc1cccc(C(=O)O)c1	i	nt	0.631µM	?	10µM
CC(CN1CCc2nnc(CNC(=O)c3cccc(F)c3)n2CC1)c1ccccc1 (stereo not drawn)	nt	nt	nt	nt	i
COc1cc2c(C#N)c(N3CCN(C)CC3)nc(N)c2c(N)n1	?	i	nt	i	nt
Cc1ccsc1/C=N/Nc1nc2ccccc2s1	?	i	?	?	i
CN(C)S(=O)(=O)c1cccc(C(=O)Nc2cc(Cl)cc(Cl)c2)c1	11µM	i	?	i	i
O=c1c(-c2ccccc2)nc2cnc(Nc3ccccc3)nc2n1Cc1cccs1	nt	nt	nt	nt	i
Cc1onc(-c2ccccc2Cl)c1C(=O)N(Cc1nc(-c2ccccc2)no1)C1CCCCC1	11.2µM	i	?	?	i
NC(=O)C1(N2CCCCC2)CCN(C(=O)CSc2nc(C(F)(F)F)cc(=O)[nH]2)CC1	i	-64.8	i	i	i
FC(F)(F)c1ccc2c(c1)n(Cc1ccccc1)c1[n+]2CCCCC1	i	-65.8	i	i	i
CCOc1ccc(OCC)c(NC(=O)CCc2nc3cccnc3n2-c2ccccc2)c1	nt	i	i	i	i
COc1ccc(-n2cc(-c3ccc(Br)cc3)[nH]c2=S)cc1	i	i	nt	i	i
COc1ccc(OCc2nc3c4c(ncn3n2)-c2ccccc2CC42CCCC2)cc1	?	?	i	?	?
CCCNC(=O)c1ccc(COc2ccc(CCC)cc2OC)o1	?	-62	6.3µM	i	?
Cc1ccc(COc2ccccc2-c2cc(C(=O)N/N=C/c3cccnc3)[nH]n2)cc1	?	i	8.9µM	?	?
COc1ccccc1NC(=O)N[C@H]1CC[C@@]23CCCN2C(=O)CCC[C@H]3[C@H]1C	nt	i	nt	nt	nt
NC(=O)c1cc([N+](=O)[O-])ccc1NCc1ccc(F)cc1	2.5µM	-81	nt	nt	i
CCCNC(=O)c1ccc(COc2cccc3ccccc23)o1	?	i	nt	nt	?
O=C(Nc1ccc(F)cc1)Nc1nnc(-c2ccncc2)s1	25µM	-95	?	i	?
SMILES	HCV inhibitor	HCMV antiviral	LASV entry inh	MARV entry inh	FMDV inh
COC(=O)c1cc(OC)c(OC)cc1NC(=O)c1ccc2c(c1)CCN2S(C)(=O)=O	nt	i	i	i	i
COCCCNCCCCOc1ccc(Br)cc1Cl	10µM	?	?	?	i
COC(=O)CC1C(=O)NCCN1C(=O)CN1Cc2ccccc2OC(c2ccccc2)C1 (stereo not drawn)	nt	nt	nt	nt	i
OCCN1CCN(Cc2ccc3c(c2)CN(Cc2ccc4ccccc4c2)CCO3)CC1	nt	nt	nt	nt	i
O=C(Nc1cccc(S(=O)(=O)N2CCCCC2)c1)c1ccc([N+](=O)[O-])o1	?	i	nt	nt	i
COc1cc(N)c2ncccc2c1Cl	i	i	i	i	i
Nc1ncnc(NCc2ccc(F)cc2)c1[N+](=O)[O-]	i	-71.9	i	i	i
COCc1c(C(=O)NC2CCCCC2)cnn1-c1nccc(-c2cc(C)sc2C)n1	nt	nt	nt	nt	i
COc1ccc(/C=C/C(=O)c2ccc(NC3=NCCCS3)cc2)cc1OC	?	i	i	?	15.8µM
CCOc1ccccc1CNCc1cccn1-c1nnc(N2CCN(c3ccccc3)CC2)s1	nt	-98	?	nt	?
O=C(NCCCSc1ccccc1)c1cc(Cl)ccc1O	?	-84.3	nt	nt	i
